Shown are actives, neighbours in structure and some others; about 10% of the full set was active somewhere.
SARS PLP yeast – qHTS of Yeast-based Assay for SARS-CoV PLP; S. cerevisiae expressing SARS-CoV PLpro, growth rescue; AID 485353, 2010; hit rate 0.19% among 330,000; Potency, µM (series often up to 32.9 µM), inactives show top-dose activity, positive = growth rescue, hits mostly activators; further: 0% is about no effect; nearly all actives have a fitted effect of over 55% in size
Pf growth 96h – Primary qHTS for delayed death inhibitors of the malarial parasite plastid, 96 hour incubation | P. falciparum luciferase reporter growth, 96 h | Potency, µM (highest dose often 28.7 µM), for inactives: at the top dose activity change, negative = inhibition, actives largely listed as inhibitors | hit rate 6.9% among 320,000 | AID 504834, 2011; active means well fitted inhibition curve with a large enough effect; inconclusive means small, poorly fitted or top-dose-only effect, or another doubt; inactive means no such curve, though single readings can be large or run the other way; further: on the % scale 0 is the no-effect control and ±100 the full control effect
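Erythrocytes infected with luciferase-expressing P. falciparum were dispensed at 2% hematocrit and 0.05% parasitemia (final), then incubated with compounds 96 hours at 37 C in 5% CO2. Luminescence after detection reagent addition reported growth.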
Pf growth 48h – Primary qHTS for delayed death inhibitors of the malarial parasite plastid, 48 hour incubation. AID 504832, 2011. P. falciparum luciferase growth in erythrocytes, 48 h. Potency, µM (series often up to 28.7 µM), for the others: at the top dose activity change, negative = inhibition, hits mostly inhibitors. hit rate 5.9% among 310,000; active means well fitted inhibition curve with a large enough effect; inconclusive means small, poorly fitted or top-dose-only effect, or another doubt; inactive means no such curve, though single readings can be large or run the other way; further: on the % scale 0 is the no-effect control and ±100 the full control effect
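Luciferase-expressing P. falciparum in infected erythrocytes (2% hematocrit, 0.1% parasitemia final) in RPMI 1640/0.5% Albumax were exposed to compound for 48 hours at 37 C, 5% CO2; growth read as luminescence.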
NS1 inh – qHTS Assay for Inhibitors of Influenza NS1 Protein Function | Potency, µM (doses to about 46.1 µM), without a hit: at the top dose activity, positive = more growth | hit rate 0.4% among 270,000; further: actives are rising curves; nearly all actives have a fitted effect of over 50% in size
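In this qHTS, NS1 from influenza A is expressed in budding yeast, where it slows growth. Cells are switched from glucose to 2% galactose medium (pH 6.0, -URA), treated with compound, and growth recovery is read at OD600.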
* hit, by the source's call; [ ] = dose if it differs, or a comment. Unless noted, the call rests on the fitted dose curve. Potency means the concentration at half of the fitted maximal effect.

For CCCc1cc(N2CCC(C(N)=O)CC2)nc(-c2ccccc2)n1 the results were SARS PLP yeast 1%, Pf growth 96h 23%, Pf growth 48h 5.2µM* and NS1 inh -2%.
For CCOc1ccccc1N(C)C(=O)Cn1ncc2c([nH]c3ccc(C)cc32)c1=O the results were SARS PLP yeast 1%, Pf growth 96h inconclusive, Pf growth 48h -15% and NS1 inh 11%.
`Cc1cc(C)cc(NC(=O)CN2C(=O)COc3ccc(S(=O)(=O)N4CCCC4)cc32)c1` gave SARS PLP yeast 13%, Pf growth 96h inconclusive, Pf growth 48h 0% and NS1 inh 15%.
For CC[n+]1c(/C=C/N(C)c2ccccc2)oc2ccccc21 the results were SARS PLP yeast -14%, Pf growth 96h -14%, Pf growth 48h 0.93µM* and NS1 inh 2%.
`C=CCN1C(=O)CSC1=Nc1ccc(C(=O)O)cc1` gave SARS PLP yeast -2%, Pf growth 96h inconclusive, Pf growth 48h 43% and NS1 inh -11%.
Screening CCc1ccc(CN(C)C(=O)c2cc(COc3cc(C)c(Cl)c(C)c3)on2)nc1 returned SARS PLP yeast -9%, Pf growth 96h 145%, Pf growth 48h -13% and NS1 inh -60%.
For O=C(NCCCc1nc2ccccc2[nH]1)c1ccco1 the results were SARS PLP yeast 4%, Pf growth 96h 9.3µM*, Pf growth 48h 27% and NS1 inh 6%.
Screening COc1ccc(C(CNC(=O)c2cccc(S(=O)(=O)NCc3ccccc3)c2)N(C)C)cc1 (stereo not drawn) returned SARS PLP yeast -6%, Pf growth 96h 0%, Pf growth 48h inconclusive and NS1 inh 1%.
Screening Clc1ccc(-c2noc(CN3CCCC3)n2)cc1 returned SARS PLP yeast 1%, Pf growth 96h inconclusive, Pf growth 48h 152% and NS1 inh 3%.
`CCCCN([C@H](CO)C(C)C)S(=O)(=O)c1ccccc1Br` gave SARS PLP yeast 11%.
Screening CC(CC(=O)Nc1ccc(S(=O)(=O)N2CCOCC2)cc1)c1ccccc1 (stereo not drawn) returned SARS PLP yeast -1%, Pf growth 96h 9%, Pf growth 48h 3.3µM* and NS1 inh -79%.
For COc1ccc2c(c1)CCc1c(C(=O)N3CCCc4ccccc43)noc1-2 the results were SARS PLP yeast -23%, Pf growth 96h 10%, Pf growth 48h 6.6µM* and NS1 inh -18%.
`Cc1cc(C)nc(N2CCC(CNC(=O)CCc3ccccc3)CC2)n1` gave SARS PLP yeast -14%, Pf growth 96h 10µM*, Pf growth 48h inconclusive and NS1 inh -14%.
`Cc1ccc(N(CC(=O)Nc2ccccc2C(=O)NCc2ccco2)S(=O)(=O)c2ccccc2)cc1C` gave SARS PLP yeast 7%, Pf growth 48h 10µM* and NS1 inh inconclusive.
For C/C=C/c1ccc(OCC(=O)N(CCOC)c2c(N)n(CCCC)c(=O)[nH]c2=O)c(OC)c1 the results were SARS PLP yeast 2%, Pf growth 96h inconclusive and Pf growth 48h 35%.
For CCOC(=O)c1[nH]c2ccccc2c1NC(=O)c1ccc(S(=O)(=O)N2CCCCC2)cc1 the results were SARS PLP yeast 24%, Pf growth 96h 9.3µM*, Pf growth 48h inconclusive and NS1 inh -25%.
Screening CCc1cc2c(COC(=O)CCNS(=O)(=O)c3cccc(C(F)(F)F)c3)cc(=O)oc2cc1O returned SARS PLP yeast -14%, Pf growth 96h inconclusive and Pf growth 48h 4.7µM*.
For CC(=O)c1ccc(NC(=O)CCn2c(=S)oc3ccccc32)cc1 the results were SARS PLP yeast -3%, Pf growth 96h inconclusive, Pf growth 48h 8% and NS1 inh -11%.
Screening CC(=O)c1c(C)[nH]c(C(=O)Nc2cccc(C(F)(F)F)c2)c1C returned SARS PLP yeast -14%, Pf growth 96h 1.9µM*, Pf growth 48h 4.1µM* and NS1 inh -3%.
`COc1ccc(-c2cc3c(nn2)-c2ccccc2C3=O)cc1` gave SARS PLP yeast -2%, Pf growth 96h 1.9µM* and Pf growth 48h 19%.
O=C(Cn1cc(C(F)(F)F)ccc1=O)N1CCN(S(=O)(=O)c2ccc(Cl)cc2)CC1 was read as SARS PLP yeast 1%, Pf growth 96h inconclusive, Pf growth 48h 2.9µM* and NS1 inh -2%.
COc1ccc(C2/C=C\CN(C(=O)C3CCCC3)[C@H](Cc3ccccc3)C(=O)N2Cc2ccc(F)cc2)cc1 (stereo partly drawn) was read as SARS PLP yeast -1%, Pf growth 96h 10µM*, Pf growth 48h 8.3µM* and NS1 inh 9%.
For Cc1c(S(=O)(=O)NC2CCCCC2)c(=O)n(C)c(=O)n1C the results were SARS PLP yeast -1%, Pf growth 96h 1% and Pf growth 48h 0%.
O=C(Nc1ccnn1C1CCN(Cc2ccccc2F)CC1)C1CCCC1 was read as SARS PLP yeast 0%, Pf growth 96h inconclusive, Pf growth 48h -6% and NS1 inh 3%.
`Cc1nn(Cc2c(F)c(F)c(F)c(F)c2F)c(C)c1NC(=O)c1cccc(COc2ccccc2Cl)c1` gave SARS PLP yeast 1%, Pf growth 96h 289%, Pf growth 48h 137% and NS1 inh 15%.
`Cc1ccc(N2CC(C)Cn3c2nc2c3c(=O)n(CC(=O)OCc3ccccc3)c(=O)n2C)cc1C` (stereo not drawn) gave SARS PLP yeast 2%, Pf growth 96h 10µM*, Pf growth 48h inconclusive and NS1 inh -39%.
Screening CCOC(=O)c1c(CS(=O)(=O)c2ccccc2)n(C)c2cc(Br)c(O)c(CN(C)C)c12 returned SARS PLP yeast 0%, Pf growth 96h 37%, Pf growth 48h 9.3µM* and NS1 inh 20%.
For CCN1CCN(Cc2ccc(NC(=O)c3cc(NC(=O)c4ccno4)cc(OC)c3)cc2C(F)(F)F)CC1 the results were SARS PLP yeast -2%, Pf growth 96h 0.83µM*, Pf growth 48h inconclusive and NS1 inh -1%.
Screening COCCN1C(=O)C(=O)/C(=C(/O)c2ccc(C)cc2)C1c1ccccn1 (stereo not drawn) returned SARS PLP yeast 0%, Pf growth 96h 3.3µM*, Pf growth 48h -3% and NS1 inh 2%.
Screening Cc1ccc(/C=C/c2ccc(N(C)C)cc2)[n+](C)c1 returned SARS PLP yeast 1%, Pf growth 96h 219%, Pf growth 48h 1.2µM* and NS1 inh 2%.
For O=S1(=O)CCOC(CO)CN1Cc1ccc(Cl)c(Cl)c1 (stereo not drawn) the results were SARS PLP yeast 25%.
`CN(Cc1ccccc1Br)C(=O)CSc1nnnn1C1CC1` gave SARS PLP yeast 0%, Pf growth 96h 3.3µM* and Pf growth 48h inconclusive.
For COc1ccc(C(=O)C(CCCCC(CN(C)C)C(=O)c2ccc(OC)cc2)CN(C)C)cc1 (stereo not drawn) the results were SARS PLP yeast -4%, Pf growth 96h 9.3µM*, Pf growth 48h 10µM* and NS1 inh 8%.
For COc1cc2c(cc1OC)[C@@H](NC(=O)CCc1ccccc1)[C@H](O)C2 the results were SARS PLP yeast -4%.
For CCOc1ccccc1NC(=O)CN1C(=O)C(=O)N(Cc2ccco2)C1=O the results were SARS PLP yeast 1%, Pf growth 96h 0% and Pf growth 48h 12µM*.

Screening data deposited in PubChem BioAssay by National Center for Advancing Translational Sciences (NCATS).
